# Reference: the supplement of paper PMC3334620
# The full ranking holds about 33,000 sequences; the median of “E-score (-0.5 to 0.5)” is about -0.0014, and the highest 2% start at about 0.25. The entries come from a sample that favours the highest values as a whole.
# Target: T1, Cad1 (UniProt P24813)
# T1 sequence: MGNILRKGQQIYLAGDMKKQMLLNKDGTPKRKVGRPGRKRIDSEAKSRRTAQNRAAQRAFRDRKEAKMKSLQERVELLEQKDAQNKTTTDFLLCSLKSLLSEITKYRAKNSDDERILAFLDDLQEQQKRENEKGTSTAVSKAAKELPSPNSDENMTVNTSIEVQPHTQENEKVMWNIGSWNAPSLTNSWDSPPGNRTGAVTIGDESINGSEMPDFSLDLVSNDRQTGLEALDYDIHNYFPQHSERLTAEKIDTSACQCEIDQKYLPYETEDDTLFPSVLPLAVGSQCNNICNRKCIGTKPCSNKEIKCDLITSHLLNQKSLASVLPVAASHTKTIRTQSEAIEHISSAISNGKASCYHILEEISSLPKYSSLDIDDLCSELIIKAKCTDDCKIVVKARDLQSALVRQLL
# Assay: PBM E-score (8-mer binding enrichment) (E-score (-0.5 to 0.5)); higher = stronger / more preferred TF binding
# Conditions: protein concentration: 100 nM; construct: GST-full length
# Procedure: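 Universal 'all 10-mer' protein binding microarrays (Agilent AMADID 015681) probed with GST-tagged S. cerevisiae TFs (full-length or DBD) made by in vitro transcription/translation (PURExpress), about 100-200 nM. Bound TF was detected with fluorescent anti-GST. Each ungapped 8-mer (which stands for itself and its reverse complement) is scored by the PBM enrichment score (E-score), a modified Wilcoxon-Mann-Whitney statistic from -0.5 to +0.5, computed with the Universal PBM Analysis Suite. Scale: above 0.35 generally sequence-specific binding.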
row,Sequence,PBM E-score
1,GTACTCAC,0.158
2,GCTGATAA,0.161
3,CGTGATTA,0.303
4,CCCGCGGA,0.0649
5,ATAACAAT,0.0624
6,ATGTAATC,0.168
7,GTATAAAA,0.18
8,GCTTACTA,0.426
9,AATTATGG,0.216
10,AGTAAGCA,0.241
11,AACTTGAT,0.268
12,CACACTCA,0.194
13,AAGCGATA,0.103
14,CGGGGAAA,0.0522
15,CATCGATA,0.149
16,GACATATA,0.0919
17,ATATCGCA,-0.0511
18,CTACTACA,0.196
19,CTATCGTA,-0.0798
20,GACATTAA,0.124
21,GGCGCGCC,0.172
22,GCTGATTA,0.378
23,AGAATACA,0.0745
24,ATATTTAG,0.255
25,GCATTCAA,0.0687

row,Sequence,PBM E-score
1,GTATATAA,0.182
2,TGTATTAA,-0.00939
3,CAACATAC,0.132
4,GCTCATGA,0.0686
5,CAACAGGA,-0.182
6,CATTTCAA,0.174
7,GTTAACTA,0.274
8,GTATGATA,0.23
9,CACAAATG,-0.0179
10,ATTTTTCC,0.0266
11,GCGGTAGA,-0.0737
12,AATGGCCC,-0.158
13,ACTATATA,0.251
14,CATCGTGC,0.162
15,GAATTCCA,0.117
16,ATATTTAC,0.228
17,AATTCCAC,0.111
18,AAGAAGCG,-0.184
19,AGCGCGGC,0.0398
20,CGTACCAA,0.256
21,ACATTGTG,-0.0593
22,TGATTAAA,0.123
23,TTAAACAA,-0.157
24,CCTGGTAG,-0.209
25,CATAGTAA,0.141

row,Sequence,PBM E-score
1,GGACAAAA,0.0884
2,TCGCGCGA,0.308
3,AGTTTGTG,-0.0199
4,AAGTAACG,-0.0002
5,CTTATATC,0.0947
6,GCGTTAAC,0.257
7,ACAGAAAA,0.281
8,ACAATAGT,0.109
9,TTGACAAA,0.294
10,AATACTAT,-0.0768
11,AATAGCGC,0.269
12,ATTTTCCC,0.00868
13,GCCTTATA,-0.0929
14,ACAAACAG,0.0175
15,GAAGCCAA,-0.183
16,AATTTTAC,0.282
17,CACCCGCC,0.0605
18,ACGTGGAG,-0.0145
19,AACGGATA,0.252
20,TACTAATA,0.285
21,AGTCGACT,0.287
22,CATCGCTC,-0.187
23,TAAAATTA,0.297
24,AGCGCTTA,0.336
25,GTATTTAA,0.0263

row,Sequence,PBM E-score
1,GTTTGAAA,0.113
2,ACACGCGA,0.143
3,CGTCGACG,0.103
4,GAATTCGC,-0.0565
5,AATCGCGA,0.196
6,ACAATTAC,0.119
7,ATAACAAG,0.205
8,GCCATAAA,0.125
9,CTTTGCAA,0.0374
10,ACCGTATA,-0.00739
11,AAAGAACC,0.0643
12,ATTAGTGG,0.163
13,CATCGCGC,0.051
14,AATCCGGC,0.104
15,GGTCGACA,0.0882
16,GTGTCAAA,0.163
17,ACTTGTGG,-0.0436
18,GGTGATTA,0.236
19,CTTGCGAA,0.184
20,CATATTAA,0.272
21,ACAATTAT,0.267
22,ATATCGCC,0.0776
23,GGTCTCAA,-0.0801
24,CCTAGTGA,-0.171
25,AGTTCATA,0.101

row,Sequence,PBM E-score
1,CAATTTGA,-0.0156
2,ATATATCC,0.297
3,CCTTATTA,0.211
4,CTCTGAAC,-0.212
5,GGCACCTA,-0.156
6,AGTAAGCC,0.156
7,ATCCGCCA,0.0883
8,GACGTATC,-0.107
9,AGGCCGAA,-0.0603
10,CCTTACTA,0.211
11,ATGGGACC,-0.00547
12,GACTAATC,0.362
13,CTATTAAC,0.141
14,CAACCGAC,0.252
15,GTCAGCAC,0.261
16,AGAGTTTG,0.0139
17,CTTTAATC,-0.00133
18,GAACAAAC,0.0779
19,AACACAGC,0.281
20,GTATTACA,0.234
21,ACTCGCGA,0.271
22,GATCAAAA,0.144
23,AAAATAAT,0.314
24,GTTGGAAA,-0.0664
25,CGCAACAA,0.0963

row,Sequence,PBM E-score
1,AGTCGACG,0.296
2,AATTTTAT,0.295
3,GAATAATA,0.221
4,CCGGACTC,0.281
5,ACTAATGC,0.275
6,ATGTAAGC,0.305
7,AAATAGTT,0.129
8,AGTAAACT,0.105
9,TAATAAAA,0.226
10,AGATTAAT,0.16
11,ATTGCGCC,-0.061
12,CGCTAGAG,-0.115
13,GAATATTA,0.227
14,AACGCCAT,-0.0315
15,CCAAATTA,0.107
16,AATATGTA,0.206
17,GACATGTA,0.0721
18,CAATTTCA,0.0182
19,CTGCTGTC,-0.0811
20,ATTTAATA,0.316
21,TCGGTACA,-0.0456
22,TAAATATA,0.277
23,ATGAGTAC,0.0206
24,TTGGTAAA,0.073
25,AAATTAAC,0.0173

row,Sequence,PBM E-score
1,AATACACT,0.158
2,GAATCAAA,0.0378
3,CATTACAG,0.0228
4,ATCGATTC,0.0832
5,AAAGCCAA,-0.0764
6,TATTAAAA,0.194
7,CTTCTGAA,0.0469
8,ATAATCCG,0.119
9,GGACTTGA,-0.232
10,ATTGGCTC,0.0265
11,CCGACAAG,-0.0166
12,GCTCGCGA,0.3
13,AAGTGGAA,-0.0197
14,GTAATTAA,0.218
15,ATTCGTTA,0.158
16,TGGAGTAA,0.149
17,CGAGCGTA,0.0172
18,AATACTCC,-0.123
19,AACCAATG,0.109
20,CTTATTAA,0.42
21,CACCGCCC,-0.0109
22,CGCATAGA,0.0454
23,ACATATTA,0.317
24,GCAACAGC,-0.076
25,CAATATTA,0.187

row,Sequence,PBM E-score
1,AACGGATG,-0.0154
2,CTTAACAC,0.127
3,CACTAATG,-0.0516
4,AATGCGCA,0.342
5,GTTACAAA,0.223
6,CTCCACCA,-0.193
7,AATTATCA,0.266
8,CCAAATAC,0.013
9,TACCACTA,-0.0282
10,AAAGTCGA,-0.0137
11,AATCGACT,-0.039
12,CCACTATC,-0.0188
13,ACGGATAT,0.254
14,ACTGATTA,0.265
15,GGCCTTGA,0.0013
16,AGTATCGG,0.0469
17,AATATATA,0.244
18,GCGAACAA,0.275
19,ACCCGGAC,-0.179
20,ACAAATAC,0.271
21,GGAATGAC,-0.179
22,GGGGTTCA,-0.191
23,AAGGCTGA,-0.00348
24,AAATTAGA,0.191
25,ACCACACC,-0.169

row,Sequence,PBM E-score
1,GGACATAA,0.102
2,ATTCGTTC,0.09
3,AGACTTCG,-0.0445
4,CAAAGTAA,-0.00082
5,TATGCGCA,0.0953
6,CGGGACTA,-0.22
7,TATCAACA,0.0364
8,CTAGCCCC,-0.0928
9,ATTTCCGA,0.0803
10,ACTCGCGG,0.0242
11,ACCGGAAA,0.135
12,TCCTCAAA,-0.166
13,CGCGCGCA,0.242
14,ATCCTTCA,-0.174
15,AATAAACT,0.12
16,CTAGAGAC,-0.243
17,ATTGATTC,0.12
18,CGAAAATA,0.163
19,AGCCAGAT,-0.239
